Source: PubChem BioAssay
The list is not random: actives were taken first. Their share in the collection is about 2.6%.
KKLEB cytotox – counter-screen for CF NF-kB inhibitors: cytotoxicity; KKLEB CF airway cells viability, ATPlite luminescence, overnight; hits give low values; cells stimulated with P. aeruginosa culture filtrate; hit rate 0.36% among 360,000; AID 602141; activity change (cytotoxicity), % at 5 µM;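 active means corrected activity change at or below -50% at 5 µM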
Shn3 inh set2 – inhibitors of Schnurri-3 3'UTR reporter in osteoblasts. inhibition, % at 12.5 µM. hit rate 0.52% among 360,000. AID 588674. Clone20 osteoblast Shn3 3'UTR firefly luciferase, 24 h;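 active means mean inhibition of at least 75% with every replicate also reaching 75%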;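 further: 0% = median of neutral control wells and 100% = pilot-screen positive control compound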
CF NFkB block – inhibitors of cystic fibrosis induced NF-kB | AID 588850 | hit rate 0.86% among 360,000 | inhibition, % at 5 µM | KKLEB NF-kB-GFP reporter, PAF-induced, GFP fluorescence overnight;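 active means at least 50% inhibition at 5 µM, scaled per plate between neutral and stimulator controls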;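 further: PAF is a Pseudomonas aeruginosa culture filtrate used as stimulus; plate controls were PAF-stimulated DMSO wells for no effect and unstimulated DMSO wells for full effect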
HIF-2a inh – HIF-2a inhibition. 786-0 RCC cells HIF-2a reporter, luciferase luminescence, overnight. inhibition, % at 18.8 µM. hit rate 0.72% among 360,000. AID 624352;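 active means inhibition of the luminescence signal of 40% or more relative to plate controls, in a single-dose primary screen at 18.75 µM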
Peg3 prom inh – Peg3 promoter activity inhibition; HeLa PEG-Prom luciferase reporter, luminescence, overnight; inhibition, % at 20 µM; hit rate 1.7% among 360,000; AID 588405;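 active means inhibition of at least 50% at 20 µM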
* = called active by the depositor; ? = inconclusive; nt = no result shown; ! = repeats disagree.

SMILES	KKLEB cytotox	Shn3 inh set2	CF NFkB block	HIF-2a inh	Peg3 prom inh
Cn1c(CNc2ccc(Cl)cc2)nc2ccccc21	7	-83	-2	-272	-249
O=S1(=O)NC(C2CC2c2ccccc2)CCO1 (stereo not drawn)	-20	8	20	9	6
Cc1ccc(C)c(NC(=O)CCN2C(=O)C3CC=CCC3C2=O)c1 (stereo not drawn)	26	-8	4	3	-6
COc1ccc(C=CC(=O)c2ccc(OC)c(OC)c2)cc1O	-9	-21	35	-8	-52
C[N+]1(C)CCC(OC(=O)C(O)(c2ccccc2)C2CCCC2)C1 (stereo not drawn)	9	-8	-10	3	-14
CCC(=O)OCC(=O)[C@@]1(OC(=O)CC)[C@@H](C)C[C@H]2[C@@H]3CCC4=CC(=O)C=C[C@]4(C)[C@@]3(Cl)[C@@H](O)C[C@@]21C	30	17	67*	22	-7
CCOC(=O)c1c(C)[nH]c(C(=O)OCC(=O)Nc2cc(Cl)ccc2OC)c1C	-40	21	38	9	39
O=C(Nc1ccc(Cl)c(S(=O)(=O)N2CCOCC2)c1)c1n[nH]c(=O)c2ccccc12	-28	-5	29	13	16
c1ccc(-c2cc(NCCN3CCCCC3)c3ccccc3n2)cc1	-5	26	-39	26	101*
Cc1cc(=O)[nH]c(SCc2cc(=O)n3nc(C)sc3n2)n1	3	-22	-5	15	4
COc1ccc(C(=O)OCC(=O)Nc2ncc([N+](=O)[O-])s2)cc1OC	4	86*	12	-29	-35
N#Cc1cnc(Sc2ccccc2)nc1	-13	0	4	4	13
C=C(CN(C)C)C(=O)c1cc(C)ccc1C	0	95*	30	90*	100*
CCCNC(=O)C1(C)CCN(C(=O)Cc2ccc3ccccc3c2)C1 (stereo not drawn)	-18	6	-7	7	5
Cc1ccc(-n2ncc3c2CC(C)(C)CC3NC(=O)CCn2cncn2)cc1 (stereo not drawn)	12	10	-21	6	7
CCCn1c(SC(C)C(=O)NCC2CCCO2)nc2sc3c(c2c1=O)CCC3 (stereo not drawn)	-4	-1	-11	-4	0
COc1cccc(-c2nc3c(c(SCC(=O)N4CCOCC4)n2)Cc2c(CO)cnc(C)c2O3)c1	-11	4	38	3	59*
COc1ccc(CN2C(=O)C(CC(=O)NC3CC3)CC(C(=O)N(C)C)=C2C)cc1 (stereo not drawn)	0	-17	-1	-3	-11
CC[C@]12c3[nH]c4cc(CCC(=O)N(C)C)ccc4c3CCN1C(=O)[C@@H](CC(=O)NC/C=C(\C)CCC=C(C)C)C[C@@H]2C(=O)N1CCN(C(=O)c2ccco2)CC1	8	87*	-138	-79	21
C[C@]12C=CC(=O)C=C1CC[C@@H]1C2C(O)C[C@@]2(C)C1CC[C@]2(O)C(=O)COC(=O)CCC(=O)NC(CC(=O)O)C(=O)O (stereo partly drawn)	44	-7	77*	23	-13
CCOc1ccc(N(CC(=O)Nc2cccc(N(C)S(C)(=O)=O)c2)S(=O)(=O)c2ccccc2)cc1	9	22	-26	18	38
CCc1ccc(/C=C2\SC(=S)N(CCCC(=O)NCCCN3CCOCC3)C2=O)cc1	-8	77	10	83*	84*
Cc1ccc(S(=O)(=O)CC(=O)c2ccccc2[N+](=O)[O-])cc1	5	5	19	17	21
CCC(CC)CN1CCN=C1N(C)C	8	-33	-4	3	7
CCOC(=O)c1[nH]c2ccc(OC)cc2c1NC(=O)CN1CCc2ccccc2C1	-16	nt	20	7	55*
SMILES	KKLEB cytotox	Shn3 inh set2	CF NFkB block	HIF-2a inh	Peg3 prom inh
Cc1nnc(NC(=O)c2cc(-c3ccncc3)nc3c(C)cccc23)s1	13	-4	-19	16	14
Cc1ccc(-c2cc(C(=O)N3CCN(c4ncccn4)CC3)c3cc(Br)ccc3n2)o1	0	51	-8	10	52*
O=C(Oc1ccc(OC(=O)c2ccco2)c(S(=O)(=O)c2ccc(Cl)cc2)c1)c1ccco1	7	-2	2	11	19
COCCN(C(=O)COC(=O)C1(C)CC1(Cl)Cl)c1c(N)n(Cc2ccccc2)c(=O)[nH]c1=O (stereo not drawn)	-16	3	7	1	0
CCOC(=O)c1c(C)n(-c2ccc(C)cc2)c2ccc(OCC(O)CNCC3CCCO3)cc12 (stereo not drawn)	-37	80	41	12	86*
C=CC[C@H](CC(=O)N(CCO)Cc1ccccc1)C(=O)N[C@@H](COC(=O)[C@@H](CC=C)Cc1ccc(F)cc1)Cc1c[nH]c2ccccc12	7	-12	7	-37	60*
Cc1cccc(N(Cc2ccccc2)C(=O)CCl)c1	-107*	25	96*	31	59*
O=C(OCC(=O)N1CCC(c2ccccc2)=N1)c1ccc(Cl)s1	16	-6	-34	-2	-85
CC(C)(C)OC(=O)NCc1ccc(NC(=O)c2nc[nH]c2C(=O)NCCNC(=O)c2[nH]cnc2C(=O)Nc2ccc(CNC(=O)OC(C)(C)C)cc2)cc1	-32	-15	72*	7	84*
COc1ccccc1C(=O)NCCNc1nc2cc(C)cc(C)c2cc1C#N	-9	22	10	9	20
CCCC(=O)Nc1cc(OC)c(C(=O)OC)cc1Cl	-9	5	-28	16	2
O=C(O)c1ccccc1Nc1cccc(C(F)(F)F)c1	-59*	-3	12	-13	1
CC(=O)Nc1cccc(-c2ccnc3c2CC(C(=O)Nc2cccc(Oc4ccccc4)c2)O3)c1 (stereo not drawn)	5	5	-16	22	51*
Nc1nc(N)c2cc(CNc3ccc(Cl)c(Cl)c3)ccc2n1	-26	?	45	10	110*
Cc1cc(N/N=C/c2ccc(O)cc2O)nc(-c2ccccc2O)n1	-2	20	78*	-190	67*
Cc1ccc(NC(=O)c2cc(N3C(=O)C=CC3=O)ccc2Cl)cc1C	4	4	21	29	80*
Cc1cc2ncc(-c3cccs3)nc2cc1C	-34	-2	-18	-30	-31
CCOC(=O)c1c(Nc2ccc(Cl)cc2)sc(/C=C2\C=Nc3ccccc32)c1O	-51*!	10	26	3	27
CCN(CC)CCNc1ncnc2c1sc1nc(N3CCOCC3)c3c(c12)CCCC3	-19	3	12	8	100*
CCc1cc(=O)oc2c(C)c(OCC(=O)NCCCn3ccnc3)ccc12	-5	-71	11	0	7
NC(CO)c1csc(NC(=O)Nc2ccccc2Cc2ccccc2)n1 (stereo not drawn)	0	4	3	-2	11
CCCCNc1c(-c2cccc(-c3cc(C(C)=O)cs3)c2)nc2cc(C)ccn12	-10	9	10	-101	60*
CC(C)C[C@H]1CNC(=S)N1C[C@H]1CCCN1C[C@H](Cc1ccc(O)cc1)N1C[C@H](Cc2ccc(O)cc2)N(CCc2ccccc2)C1=S	-19	-3	46	-22	94*
C[C@H](NC(=O)c1[nH]cnc1C(=O)Nc1ccc(CNC(=O)OC(C)(C)C)cc1)C(=O)OCc1ccccc1	20	35	1	3	97*
Cc1onc(-c2ccccc2Cl)c1C(=O)N1C=CC(C(F)(F)Cl)=NCC1	3	-19	-1	15	23
O=C(CSc1ccc(Br)cc1)NC1CCCCCC1	8	7	-5	-177	-169
Cc1cnc(CNC(=O)c2csc([C@H]3C[C@H](O)[C@@H](CO)O3)n2)cn1	-11	2	8	3	-11
